Laboratory results: PubChem BioAssay (NCI)
About 83,000 compounds went through this panel and 20% of them were active in at least one assay; those are over-represented in the sample as a whole.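 In brief: 96-well plates, 48 h treatment, single concentration, percent growth endpoint.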 Active and inactive are the calls of the source. How the source made its calls: active means growth percent below 10; inactive means the rest.

Legend:
Experiment in all cases: NCI-60 one-dose screen, 48 h (100 = growth as untreated, 0 = no growth, -100 = all killed)
Details in all cases: 10 µM unless noted
[1] = system: RPMI-8226 leukemia
[2] = system: OVCAR-8 ovarian
[3] = system: OVCAR-5 ovarian
[4] = system: OVCAR-4 ovarian
[5] = system: SK-OV-3 ovarian
[6] = system: IGROV1 ovarian
[7] = system: OVCAR-3 ovarian
[8] = system: HS 578T breast
[9] = system: NCI/ADR-RES ovarian
[10] = system: T-47D breast
[11] = system: BT-549 breast
[12] = system: MDA-MB-435 melanoma
[13] = system: SW-620 colon
[14] = system: MCF7 breast
[15] = system: HCT-116 colon
[16] = system: HCC-2998 colon
[17] = system: KM12 colon

Measured: growth

C[C@]12C[C@@H](c3ccoc3)OC(=O)[C@@H]1CC[C@]1(C)[C@@H]2CC[C@@H](O)[C@]1(C)O
inactive: [1] 101% | [2] 104% | [3] 137% | [4] 128% | [5] 105% | [6] 102% | [7] 112% | [8] 81.1% | [9] 104% | [10] 82.6% | [11] 106% | [12] 57.4% | [13] 63.2% | [14] 108% | [15] 90.5% | [16] 95.8% | [17] 102%

O=C1C(=O)N(CCCCn2cc(CO)nn2)c2ccccc21
inactive: [1] 99.3% | [2] 102% | [3] 98.6% | [4] 99.2% | [5] 100% | [6] 106% | [7] 115% | [8] 98.8% | [9] 100% | [10] 98.7% | [11] 115% | [12] 98.9% | [13] 99.7% | [14] 100% | [15] 95.5% | [16] 107% | [17] 101%

Cc1nn(-c2ccccc2)c2nc(C)n(-c3ccc(Br)cc3)c(=O)c12
active: [1] 9.81% | [7] -31.7% | [9] 3.19% | [12] -5.13%
inactive: [2] 25.9% | [3] 36.3% | [4] 40.1% | [5] 41.7% | [6] 30.6% | [8] 15% | [10] 23.4% | [11] 50.7% | [13] 22.6% | [14] 13.4% | [15] 15.7% | [16] 32.6% | [17] 43.1%

O=C(COCc1c(-c2ccccc2)no[n+]1[O-])Nc1ccc(C(=O)/C=C/c2ccc3c(c2)OCO3)cc1
inactive: [1] 74.2% | [2] 87.5% | [3] 99.4% | [4] 114% | [5] 112% | [6] 95.2% | [7] 113% | [8] 101% | [9] 106% | [10] 94.1% | [11] 96% | [12] 95.3% | [13] 105% | [14] 92.2% | [15] 73.1% | [16] 102% | [17] 104%

CCOC(=O)C(CC)n1c(=O)c2cc(OC)c(OC)cc2c2cnc3[nH]ccc3c21 (configuration not stated)
inactive: [1] 70.1% | [2] 80% | [3] 63.8% | [4] 93.3% | [5] 58.5% | [6] 19.7% | [7] 76.3% | [8] 41.7% | [9] 73.3% | [10] 26.1% | [11] 47.6% | [12] 88.2% | [13] 79.9% | [14] 50.1% | [15] 67.9% | [16] 83.4% | [17] 26%

COc1c2ccccc2c(OC)c2[nH]c(=O)ccc12
active: [12] -67.2%
inactive: [1] 55.2% | [2] 87% | [3] 75.4% | [4] 60.4% | [5] 92.6% | [6] 81.5% | [7] 59.2% | [8] 32.8% | [9] 57.6% | [10] 67.8% | [11] 26.7% | [13] 61.7% | [14] 42.2% | [15] 57.6% | [16] 81% | [17] 36.2%

C[C@@H]1CC[C@@H]2[C@@H]1[C@H](OC(=O)/C=C/c1ccccc1)[C@]1(C3CCCCC3)C[C@@H](OC(=O)CO)[C@@]2(C)O1
inactive: [1] 44.9% | [2] 45.2% | [3] 96% | [4] 74.8% | [5] 81.4% | [6] 81.3% | [7] 75.1% | [9] 51.1% | [10] 42.8% | [12] 87.9% | [13] 77.6% | [14] 38.3% | [15] 52% | [16] 78% | [17] 69.1%
active: [8] -22.4% | [11] 0.688%

CC/C=C\C[C@H](O)C/C=C1/C(=O)C=C[C@@H]1C/C=C\CCCC(=O)NC(C)C
active: [1] -5.29% | [2] -12.5% | [7] -6.93% | [11] 0.828% | [12] 5.43% | [15] -54.3% | [16] -55.5% | [17] -43.5%
inactive: [3] 41.6% | [4] 35.6% | [5] 21.4% | [6] 14.8% | [8] 46.6% | [9] 15.9% | [10] 11.4% | [13] 11.7% | [14] 14.4%

O=C(CO[N+](=O)[O-])Nc1ccc(C(=O)/C=C/c2ccc3c(c2)OCO3)cc1
active: [15] -5.9%
inactive: [1] 46.8% | [2] 75.8% | [3] 96.5% | [4] 96.1% | [5] 111% | [6] 48.3% | [7] 80.6% | [8] 103% | [9] 84.5% | [10] 83% | [11] 87.6% | [12] 62.6% | [13] 47.8% | [14] 26.2% | [16] 69.2% | [17] 35.9%

Cc1nc2nc(N)nc(N)c2nc1C
inactive: [1] 100% | [2] 96.2% | [3] 93.6% | [4] 96.4% | [5] 103% | [6] 108% | [7] 98% | [8] 99.6% | [9] 102% | [10] 91.2% | [11] 89.4% | [12] 99.5% | [13] 100% | [14] 97.9% | [15] 94.3% | [16] 99% | [17] 102%

CCC(c1ccccc1)C(CC)c1ccc(O)c(O)c1 (configuration not stated)
inactive: [1] 102% | [2] 102% | [3] 115% | [4] 82.4% | [5] 112% | [6] 96.5% | [7] 86% | [8] 87.1% | [9] 96.1% | [10] 80.5% | [11] 110% | [12] 95% | [13] 97.3% | [14] 98.7% | [15] 88.2% | [16] 97.5% | [17] 90.9%

CC[C@H](Nc1cc(C)nc(N)n1)c1nc2cccc(NCc3ccc(C(=O)NO)cc3)c2c(=O)n1-c1ccccc1
active: [1] -17.9% | [6] -4.45% | [12] -15% | [13] -10.8% | [15] -18.7%
inactive: [2] 17.7% | [3] 32.3% | [4] 49.3% | [5] 29.8% | [7] 16.4% | [8] 32.1% | [9] 90.6% | [10] 18.7% | [11] 49.1% | [14] 24.7% | [16] 19.9% | [17] 13.1%

Nc1ccc(Nc2nccc(-c3ccc4ccccc4c3)n2)cc1
inactive: [1] 29.7% | [2] 48.2% | [3] 69.1% | [4] 56.4% | [5] 60.7% | [6] 38.2% | [7] 46.9% | [8] 43.1% | [9] 18.4% | [10] 57.1% | [11] 57.7% | [13] 33.1% | [14] 19% | [15] 26.2% | [16] 71.9% | [17] 27.2%
active: [12] 8.53%

O=C1C=CC(=O)c2c1nc1n2CCCC1
active: [12] -68.5%
inactive: [1] 116% | [2] 92% | [3] 112% | [4] 101% | [5] 92.5% | [6] 103% | [7] 21% | [8] 73.1% | [9] 89.6% | [10] 86.7% | [11] 95.2% | [13] 62.3% | [14] 57.8% | [15] 91.9% | [16] 57.6% | [17] 75%

CC(=O)/C(=C/c1cccc(Cl)c1)C(=O)c1ccccc1
inactive: [1] 16.8% | [2] 85.2% | [3] 94.1% | [4] 89.6% | [5] 96.3% | [6] 83% | [7] 96.1% | [8] 94.7% | [9] 75.8% | [10] 63.6% | [11] 72.6% | [12] 72.7% | [13] 71.3% | [14] 34% | [15] 41.7% | [16] 99.9% | [17] 54.8%

CCCCOc1ccc(NC(=O)n2nc(NC(C)=O)c3cc(NC(C)=O)ccc32)cc1
inactive: [1] 76.9% | [2] 92.5% | [3] 114% | [4] 106% | [5] 117% | [6] 95.3% | [7] 98% | [8] 103% | [9] 105% | [10] 83.2% | [11] 81% | [12] 92.3% | [13] 121% | [14] 91.9% | [15] 88.8% | [16] 101% | [17] 111%
